Experimental findings from PMC4102417 are described below.

The test concerns murine 3T3 fibroblasts. Put plainly: primary screen, percent viability or growth; higher = less effect of the substance. On the procedure:
Similarly, for measuring the cytotoxicity concentration (CC50) for 3T3 fibroblast cells, cultures were incubated with drugs for 72 hours and developed using Alamar Blue (Alamar Biosciences Inc, Sacramento, CA) as previously described.
Regarding `COC(=O)C1(C)CCCC2(C)c3ccc(C(C)C)cc3C(=O)CC12` (centres unmarked), the “Mammalian (3T3) cell % growth at 10 uM” value is recorded as 91.8%. Next, `CN(C)CC/C=C1/c2ccccc2Sc2ccc(Cl)cc21`: 97.1%; `CC(=O)OC1CC2C(C)(C)C(=O)C3OC3C2(C)C2CCC3(C)C(c4ccoc4)OC(=O)C4OC43C12C` (centres unmarked): 73.4%. Consider `NS(=O)(=O)c1cc(C(=O)O)c(NCc2ccco2)cc1Cl`, for which the “Mammalian (3T3) cell % growth at 10 uM” value was determined as 79.1%. The figure for `Oc1ccc2c(c1)O[C@H](c1ccc(O)c(O)c1)[C@@H](O)C2` is 97.8%. Next, `Clc1ccccc1C(c1ccccc1)(c1ccccc1)n1ccnc1`: 100%; `COc1cc(O)c(C(=O)/C=C/c2ccc(O)c(OC)c2)c(OC)c1`: 10.2%; `COC(=O)C1(C)CCCC2(C)c3ccc(O)c(C(C)C)c3CCC12` (centres unmarked): 38.5%. Next, `CC(=O)N1CCN(c2ccc(OC[C@H]3CO[C@](Cn4ccnc4)(c4ccc(Cl)cc4Cl)O3)cc2)CC1`: 100%; `O=C1C=CC(=O)c2c(O)cccc21`: 66.4%; `COc1cc(O)c2c(=O)cc(-c3ccc(OC)c(-c4c(O)cc(O)c5c(=O)cc(-c6ccc([O-])cc6)oc45)c3)oc2c1.[K+]`: 4.2%. For the compound `CCCCC(CC)CNC(=N)NC(=N)NCCCCCCNC(=N)NC(=N)NCC(CC)CCCC.Cl.Cl` (centres unmarked), the “Mammalian (3T3) cell % growth at 10 uM” value came out at 12.3%.

Turning to `COC(=O)[C@H]1[C@H]2C[C@@H]3c4[nH]c5cc(OC)ccc5c4CCN3C[C@H]2C[C@@H](OC(=O)c2cc(OC)c(OC)c(OC)c2)[C@@H]1OC`, the “Mammalian (3T3) cell % growth at 10 uM” value was 100%. Next, `COc1cc(OC)c2c(=O)c(OC)c(-c3ccc(OC)c(OC)c3)oc2c1`: 43.3%. The figure for `CCCC(C(=O)OCCN(CC)CC)(c1ccccc1)c1ccccc1` is 100%; for `CO[C@H]1C[C@H](O[C@H]2[C@H](C)[C@@H](O[C@@H]3O[C@H](C)C[C@H](N(C)C)[C@H]3O)[C@@H](C)C[C@@]3(CO3)C(=O)[C@H](C)[C@@H](O)[C@@H](C)[C@@H](C)OC(=O)[C@@H]2C)O[C@@H](C)[C@@H]1O.O=P(O)(O)O` it is 100%. As for `C=C1C(=O)C23C(O)C1CCC2C12COC3(O)C(O)C1C(C)(C)CCC2O` (centres unmarked), the “Mammalian (3T3) cell % growth at 10 uM” value is listed as 0.2%. For the compound `CN1CCCC(n2nc(Cc3ccc(Cl)cc3)c3ccccc3c2=O)CC1.Cl` (centres unmarked), the “Mammalian (3T3) cell % growth at 10 uM” value came to 95.1%. Take `CC1(C)C(=O)C=CC2(C)C1CC(O)C1(C)C2CCC2(C)C(c3ccoc3)OC(=O)C3OC321` (centres unmarked): the “Mammalian (3T3) cell % growth at 10 uM” value is given as 76%. Next, `Oc1ccc2c(c1)OC[C@]1(O)Cc3cc(O)c(O)cc3[C@H]21`: 3.6%; `Clc1ccc(COC(Cn2ccnc2)c2ccc(Cl)cc2Cl)c(Cl)c1` (centres unmarked): 100%. The figure for `Cc1cc(/C=C/c2ccc3cc(N(C)C)ccc3[n+]2C)c(C)n1-c1ccccc1.O=C([O-])c1cc2ccccc2c(Cc2c(O)c(C(=O)O)cc3ccccc23)c1O` is 50%; for `COc1cc([C@@H]2c3cc4c(cc3[C@@H](O[C@@H]3O[C@@H]5CO[C@@H](c6cccs6)O[C@H]5[C@H](O)[C@H]3O)[C@H]3COC(=O)[C@H]23)OCO4)cc(OC)c1O` it is 50.4%; for `COc1c(C)c2c(c(O)c1C/C=C(\C)CCC(=O)O)C(=O)OC2` it is 97.2%. On to `CN(C)CCCN1c2ccccc2CCc2ccc(Cl)cc21.Cl`, for which the “Mammalian (3T3) cell % growth at 10 uM” value was 84.6%. Take `CC1(C)C(=O)C=CC2(C)C1=C(O)C(=O)C1(C)C2CCC2(C)C(c3ccoc3)CC3OC321` (centres unmarked): the “Mammalian (3T3) cell % growth at 10 uM” value was 25.5%. As to `CN1CCN(CCCN2c3ccccc3Sc3ccc(C(F)(F)F)cc32)CC1`, the “Mammalian (3T3) cell % growth at 10 uM” value is 94.7%.

Take `O=c1cc(-c2ccccc2)oc2cc(O)c(O)c(O)c12`: the “Mammalian (3T3) cell % growth at 10 uM” value was found to be 4.9%. With `C=C1C(=O)O[C@H]2[C@H]1CC/C(C)=C/CC[C@@]1(C)O[C@@H]21`, the “Mammalian (3T3) cell % growth at 10 uM” value is 0.7%. With `CNc1ccc(C(=O)CC(O)CCC(C)C2OC(=O)CC(O)CC(=O)CC(O)CC(O)CC(O)CC(O)CC3(O)CC(O)C(C(=O)OC)C(CC(O[C@@H]4O[C@H](C)[C@@H](O)[C@H](N)[C@@H]4O)/C=C/C=C/C=C/C=C\C=C/C=C/C=C/C2C)O3)cc1` (some centres unmarked), the “Mammalian (3T3) cell % growth at 10 uM” value stood at 97.3%. Next, `N[C@@H](Cc1ccc(O)c(O)c1)C(=O)O`: 3.9%; `CC(=O)OC1CCC2(C)C(CC(OC(C)=O)C3(C)C2CCC2(C)C(c4ccoc4)OC(=O)C4OC423)C1(C)C` (centres unmarked): 96.7%.
